Results from PubChem BioAssay.
The source made the active and inactive calls.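 How the source made its calls: active means viability loss from added drug above about 55%, and viability with drug at most 40%, in both replicates (limit read from the data, passing the limit was not always enough); inconclusive means both conditions met in only one replicate; inactive means neither replicate meets both conditions.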

assay: MRP1 drug-resistance reversers in H69AR cells – cell-based, doxorubicin co-treatment, pilot screen (AID 601); conditions: H69AR cells + 2 uM doxorubicin, CellTiter-Glo, 72 h; at 10 µM; stronger effect = higher value

SMILES	differential viability (reversal)
CN/C(=C/[N+](=O)[O-])NCCSCc1ccc(CN(C)C)o1	-0.85% (inactive)
CC1Oc2ccccc2N(CC(=O)NCc2cccs2)C1=O (stereo not given)	13.8% (inactive)
COCCn1c(C)cc(C(=O)COC(=O)c2ccc(N3CCCC3=O)cc2)c1C	8.88% (inactive)
Cc1ccc(S(=O)(=O)N2CCN(C(=O)N3CCOCC3)C2c2ccc(N(C)C)cc2)cc1 (stereo not given)	5.79% (inactive)
C/C(=C\c1ccco1)C1C(C#N)=C(N)OC2=C1C(=O)CC(C)(C)C2 (stereo not given)	-9.17% (inactive)
CC(=O)SCC(=O)N=c1sc2cc(F)ccc2n1C	-2.64% (inactive)
COCCNC(=O)C(c1ccc(C)o1)N(Cc1cccs1)C(=O)c1snc(C(N)=O)c1N (stereo not given)	0.375% (inactive)
c1ccc(-c2oc3ncnc(NCCN4CCOCC4)c3c2-c2ccccc2)cc1	40.4% (inactive)
CCOC(=O)C1=C(C)Nc2nc(SCC(=O)OC)nn2C1c1cc(F)cc(F)c1 (stereo not given)	7.16% (inactive)
Cc1ccc(-c2nnc3c4ccccc4c(C)nn23)cc1S(=O)(=O)N1CCN(C)CC1	-16.7% (inactive)
CCCCCC#CCC#CCC#CCC#CCCCC(=O)O	-0.29% (inactive)
CCn1c(SCC(=O)N2CCN(c3ccc(Cl)cc3)CC2)nc2ccccc2c1=O	-12.9% (inactive)
O=C(OC1CCc2ccccc2C1=O)c1ccccc1O (stereo not given)	-13.2% (inactive)
c1cc2c(cc1Cn1cnnn1)OCO2	12.3% (inactive)
Cc1cc(C)c(NC(=O)CSc2nnc(-c3ccncc3)n2Cc2ccco2)c(C)c1	3.25% (inactive)
CC1CCCCN1C(=O)Cn1nnc(-c2cccnc2)n1 (stereo not given)	8.68% (inactive)
CCc1ccccc1NC(=O)c1ccoc1C	10.8% (inactive)
COc1ccccc1NC(=O)NC(N)=O	1.88% (inactive)
Cc1nc(-c2ccccc2)sc1C(N)=O	-12.1% (inactive)
CCO/C([O-])=N/c1c[n+](N2CCOCC2)no1	-3.3% (inactive)

SMILES	differential viability (reversal)
N#Cc1cnc(SCCc2ccccc2)nc1N	6.68% (inactive)
CCCC1Cc2c(sc3ncnc(N)c23)CO1 (stereo not given)	-10.3% (inactive)
Cn1c(=O)c2c(nc(Br)n2CCSc2nnnn2-c2ccccc2)n(C)c1=O	-14.9% (inactive)
CCn1cc(C(=O)NCc2ccco2)c(=O)c2cc(F)c(N3CCN(C(=O)c4ccco4)CC3)cc21	40.8% (inactive)
COc1ccc(C)cc1-n1nnnc1SC/C(O)=C(\C#N)c1nc2ccccc2[nH]1	-13.1% (inactive)
Cc1cnc(NC(=O)CSc2nnc(-c3ccccc3)n2Cc2ccccc2)s1	4.35% (inactive)
CCN(CC)CCCNc1oc(-c2cccc(Cl)c2)nc1C#N	-0.39% (inactive)
COc1cccc(NC(=O)C2CCCN2C(=O)Nc2cccc(F)c2)c1 (stereo not given)	8.87% (inactive)
CN(C)CCC=C1c2ccccc2CCc2ccccc21	8.06% (inactive)
Cc1ccc(-c2nn[nH]n2)cc1	-4.72% (inactive)
CCn1c(SCC(=O)Nc2ccc3c(c2)OCO3)nnc1-c1cnccn1	5.74% (inactive)
c1ccc(-c2cnc(CSc3ncnc4sccc34)o2)cc1	14.7% (inactive)
CCOC(=O)C1=C[C@]2(CC)CCCN3CCc4c(n1c1ccccc41)[C@@H]32	16.4% (inactive)
NCc1ccc(S(N)(=O)=O)cc1	9.47% (inactive)
COC(=O)c1cc(S(=O)(=O)N2CCOCC2)c(N2CCOCC2)cc1N1CCOCC1	13.4% (inactive)
CSc1oc(-c2ccccc2)nc1S(=O)(=O)c1ccc(F)cc1	0.495% (inactive)
Cc1c(NC(=O)CCc2ccc(S(=O)(=O)N3CCOCC3)cc2)c(=O)n(-c2ccccc2)n1C	10.3% (inactive)
CC(C)N(C(=O)N1CCC(c2nc(-c3ccncc3)no2)CC1)C(C)C	-3.66% (inactive)
CCOC(=O)C1(CC)NC(c2cccc(F)c2)C2C(=O)N(CC)C(=O)C21 (stereo not given)	5.01% (inactive)
CCCCN1C(=O)C2C(C(=O)Nc3cccc(OC)c3)C3C=CC2(O3)C1C(=O)NC1CCCCC1C (stereo not given)	3.86% (inactive)

same assay, conditions: H69AR cells + 2 uM doxorubicin, CellTiter-Glo, 72 h; measured here: viability with 2 uM doxorubicin; at 10 µM; stronger effect = lower value

SMILES	viability
CN/C(=C/[N+](=O)[O-])NCCSCc1ccc(CN(C)C)o1	95%
CC1Oc2ccccc2N(CC(=O)NCc2cccs2)C1=O (stereo not given)	94.5%
COCCn1c(C)cc(C(=O)COC(=O)c2ccc(N3CCCC3=O)cc2)c1C	83.4%
Cc1ccc(S(=O)(=O)N2CCN(C(=O)N3CCOCC3)C2c2ccc(N(C)C)cc2)cc1 (stereo not given)	105%
C/C(=C\c1ccco1)C1C(C#N)=C(N)OC2=C1C(=O)CC(C)(C)C2 (stereo not given)	89.2%
CC(=O)SCC(=O)N=c1sc2cc(F)ccc2n1C	96.1%
COCCNC(=O)C(c1ccc(C)o1)N(Cc1cccs1)C(=O)c1snc(C(N)=O)c1N (stereo not given)	86%
c1ccc(-c2oc3ncnc(NCCN4CCOCC4)c3c2-c2ccccc2)cc1	32.9%
CCOC(=O)C1=C(C)Nc2nc(SCC(=O)OC)nn2C1c1cc(F)cc(F)c1 (stereo not given)	85.7%
Cc1ccc(-c2nnc3c4ccccc4c(C)nn23)cc1S(=O)(=O)N1CCN(C)CC1	90.7%
CCCCCC#CCC#CCC#CCC#CCCCC(=O)O	93.9%
CCn1c(SCC(=O)N2CCN(c3ccc(Cl)cc3)CC2)nc2ccccc2c1=O	91.5%
O=C(OC1CCc2ccccc2C1=O)c1ccccc1O (stereo not given)	91.8%
c1cc2c(cc1Cn1cnnn1)OCO2	92.7%
Cc1cc(C)c(NC(=O)CSc2nnc(-c3ccncc3)n2Cc2ccco2)c(C)c1	94.2%
CC1CCCCN1C(=O)Cn1nnc(-c2cccnc2)n1 (stereo not given)	94.6%
CCc1ccccc1NC(=O)c1ccoc1C	90.2%
COc1ccccc1NC(=O)NC(N)=O	94.5%
Cc1nc(-c2ccccc2)sc1C(N)=O	106%
CCO/C([O-])=N/c1c[n+](N2CCOCC2)no1	90%

SMILES	viability
N#Cc1cnc(SCCc2ccccc2)nc1N	91.2%
CCCC1Cc2c(sc3ncnc(N)c23)CO1 (stereo not given)	101%
Cn1c(=O)c2c(nc(Br)n2CCSc2nnnn2-c2ccccc2)n(C)c1=O	95.3%
CCn1cc(C(=O)NCc2ccco2)c(=O)c2cc(F)c(N3CCN(C(=O)c4ccco4)CC3)cc21	17.7%
COc1ccc(C)cc1-n1nnnc1SC/C(O)=C(\C#N)c1nc2ccccc2[nH]1	98.4%
Cc1cnc(NC(=O)CSc2nnc(-c3ccccc3)n2Cc2ccccc2)s1	85.8%
CCN(CC)CCCNc1oc(-c2cccc(Cl)c2)nc1C#N	77%
COc1cccc(NC(=O)C2CCCN2C(=O)Nc2cccc(F)c2)c1 (stereo not given)	94%
CN(C)CCC=C1c2ccccc2CCc2ccccc21	74.3%
Cc1ccc(-c2nn[nH]n2)cc1	111%
CCn1c(SCC(=O)Nc2ccc3c(c2)OCO3)nnc1-c1cnccn1	89.7%
c1ccc(-c2cnc(CSc3ncnc4sccc34)o2)cc1	82.2%
CCOC(=O)C1=C[C@]2(CC)CCCN3CCc4c(n1c1ccccc41)[C@@H]32	63.7%
NCc1ccc(S(N)(=O)=O)cc1	92.1%
COC(=O)c1cc(S(=O)(=O)N2CCOCC2)c(N2CCOCC2)cc1N1CCOCC1	72.1%
CSc1oc(-c2ccccc2)nc1S(=O)(=O)c1ccc(F)cc1	82.1%
Cc1c(NC(=O)CCc2ccc(S(=O)(=O)N3CCOCC3)cc2)c(=O)n(-c2ccccc2)n1C	89.8%
CC(C)N(C(=O)N1CCC(c2nc(-c3ccncc3)no2)CC1)C(C)C	106%
CCOC(=O)C1(CC)NC(c2cccc(F)c2)C2C(=O)N(CC)C(=O)C21 (stereo not given)	92.6%
CCCCN1C(=O)C2C(C(=O)Nc3cccc(OC)c3)C3C=CC2(O3)C1C(=O)NC1CCCCC1C (stereo not given)	78.2%
